MCF10A rerep: A quantitative high throughput screen for small molecules that induce DNA re-replication in MCF 10a normal breast cells. MCF 10A DNA re-replication, Hoechst nuclear intensity, 48 h. Potency, µM (doses to about 46.1 µM), without a hit: at the top dose activity, positive = re-replication, actives largely listed as activators. 350,000 compounds, 2.9% hits. AID 624296, 2012; also: potency is read from the fitted curve at half-maximal effect; % of control where 0% means no effect; nearly all actives have a fitted effect of over 50% in size
IL-1B inflam inh: qHTS for Inhibitors of Inflammasome Signaling: IL-1-beta AlphaLISA Primary Screen; THP-1 LPS/ATP IL-1B secretion, AlphaLISA, 16 h; stronger effect = lower value; activity change, % at 57.5 µM; 360,000 compounds, 4.7% hits; AID 743279, 2014; in the data active = activity change below about -50%; inconclusive = mostly about -30% to -49%; also: % is scaled to controls: 0 for no effect and ±100 for the full control effect
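Secreted IL-1B measured by AlphaLISA bead assay after 16 h compound exposure of THP-1 cells; compounds (final up to 57.5 uM) added 1 h before LPS (250 ng/mL) and ATP (1.25 mM) stimulation; lower signal means less secretion.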
ATXN viability: Viability Counterscreen for Primary qHTS for Inhibitors of ATXN expression; S2 cells (HEK-293 line with an ATXN2-luciferase reporter) viability, CellTiter-Fluor protease fluorescence, 24 h; Potency, µM (doses to about 56.7 µM), hits mostly cytotoxic; 400,000 compounds, 0.49% hits; also: potency is read from the fitted curve at half-maximal effect; nearly all actives have a fitted effect of over 40% in size
SW480 rereplic: A quantitative high throughput screen for small molecules that induce DNA re-replication in SW480 colon adenocarcinoma cells. SW480 DNA re-replication, Hoechst DNA content imaging, 48 h. Potency, µM (series often up to 46.1 µM), inactives show at the highest dose re-replication activation, hits mostly activators. 340,000 compounds, 1.8% hits. AID 624297, 2012; also: potency is read from the fitted curve at half-maximal effect; % of control where 0% means no effect; nearly all actives have a fitted effect of over 55% in size
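First, 250 cells per well were seeded. Next, compound or vehicle (23 nL) was pinned in, plates sat 48 hr at 37 C. Finally Hoechst was added for 40 min before fluorescence scanning.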
PINK1 expr mod: A Quantitative High throughput Screen to Identify Chemical Modulators of PINK1 Expression; AID 624263, 2012; Potency, µM (series often up to 76.6 µM), for the others: top-dose activation (PINK1 increase), hits mostly activators; 410,000 compounds, 0.2% hits; PINK1 immunofluorescence, high-content cytometry, 24 h; active = well fitted activation curve with a large enough effect; inconclusive = small, poorly fitted or top-dose-only effect; cell line not stated here; also: potency is read from the fitted curve at half-maximal effect; % of control where 0% means no effect; nearly all actives have a fitted effect of over 65% in size
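Stable cell line treated 24 h with compounds at 5 concentrations (CCCP controls), then fixed and immunostained for PINK1 plus nuclear and cell stains; PINK1 immunofluorescence quantified by laser-scanning microplate cytometry.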
ATXN2 expr inh: Primary qHTS for Inhibitors of ATXN expression | Potency, µM (titrated, usually from 57 µM), for the others: top-dose activity change, negative = inhibition, actives largely listed as inhibitors | AID 1745845, 2022 | HEK-293 ATXN2-luciferase reporter, luminescence, 24 h | 360,000 compounds, 0.72% hits; also: potency is read from the fitted curve at half-maximal effect; % is scaled to controls: 0 for no effect and ±100 for the full control effect; nearly all actives have a fitted effect of over 55% in size
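ATXN2-luciferase reporter cells (luciferase flanked by upstream and downstream ATXN2 gene portions) were treated 24 h at 37 °C with compounds at up to 57 uM. SteadyGlo luminescence gave expression; GF-AFC fluorescence gave viability.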
An asterisk follows results filed as active; i = inactive; u = inconclusive; x = not tested or not shown; [ ] = another dose, or the depositor's remark. Compounds with a hit are over-represented: about 7.1% of the library has one in this group of screens. Unless noted, calls follow the shape of the dose curve; as a rule, active = well fitted curve in the direction sought with a large enough effect; inconclusive = small, poorly fitted or top-dose-only effect, or another doubt; inactive = no such curve, though single readings can be large; an effect the other way counts as inactive or inconclusive.

SMILES	MCF10A rerep	IL-1B inflam inh	ATXN viability	SW480 rereplic	PINK1 expr mod	ATXN2 expr inh
COc1ccc2c(c1)[nH]c1c(N3CCN(Cc4ccc5c(c4)OCO5)CC3)ncnc12	u	-105*	10µM*	10%	9%	14µM*
O=C(c1ccc(Nc2nccc(-c3cc4ccccc4s3)n2)cc1)N1CCC(N2CCCC2)CC1	x	x	x	x	x	19µM*
COc1ccc(CCNC(=O)c2cc3c(=O)n4ccccc4nc3n(CCCN3CCOCC3)c2=N)cc1OC	19%	-3	u	u	0%	0%
COc1ccc(-c2cccc(NS(=O)(=O)c3ccc(C)s3)c2)nn1	x	x	i	x	3%	-18%
Cc1cccc(NC(=O)CCC(=O)N/N=C/c2ccc(O)cc2O)c1	u	146	i	6.5µM*	2%	u
CC1=C(c2ccc(C)cc2)S(=O)(=O)N(Cc2ccc(C(=O)NCc3ccccc3)cc2)C1=O	x	x	x	x	4%	x
O=C(Nc1ccc(OC(F)F)cc1)Nc1cccc(C(F)(F)F)c1	u	-80*	u	u	u	u
Cc1ccc(S(=O)(=O)N2CCC(n3nnc4cc(C)ccc43)CC2)cc1	19%	14	i	0%	-2%[38.3 µM]	-14%
O=C(CCC(=O)N1CCN(S(=O)(=O)c2ccc3ccccc3c2)CC1)Nc1cc(Cl)cc(Cl)c1	u	-53*	i	2%	-1%	x
Cc1c(Cl)cccc1NC(=O)CSc1nc2ncccc2o1	x	x	i	x	-1%	4%
CCN(CC)CCN(C(=O)c1ccc2c(c1)OCCO2)c1nc2cc(C)cc(C)c2s1	12%	-57*	u	12%	19%	-21%
CCc1cccc2sc(N3CCN(C(=O)C4CC4)CC3)nc12	x	x	x	x	2%	x
COC(=O)C1=C(C)N(Cc2ccccc2)C(=NCCCCO)N[C@H]1c1cccc(C(F)(F)F)c1	11%	u	u	-5%	0%	-23%
Cc1ccc(S(=O)(=O)NCc2ccc(C(=O)NCCCN3CCC(Cc4ccccc4)CC3)cc2)cc1	4%	-65*	i	2%	2%	-9%
Cc1ccc(S(=O)(=O)N2CCCCC2)cc1NC(=O)CSCC(=O)O	5%	8	i	-1%	-1%	-10%
CC(C)c1ccc(C2=CC(c3ccc(C(C)C)cc3)n3nnnc3N2)cc1 (configuration not stated)	x	x	x	x	3%	88%
COc1ccc(CNC(=O)CSc2ccsc2[N+](=O)[O-])cc1	10%	-59*	i	7%	0%	68%
CCN(Cc1ccccc1)C(=O)CCS(=O)(=O)c1cc(Br)cc2c1N(C(=O)C1CC1)CC2	x	x	i	x	4%	-3%
COc1ccc(-c2cn3cccnc3n2)cc1NC(=O)c1cc(C)cc(C)c1	x	x	x	x	0%	x
CCc1ccc(N2CC(O)(c3cccs3)[N+]3=C2SCCC3)cc1 (configuration not stated)	u	-153*	i	36%	-2%	x
Cc1ccc2nc(-c3cccnc3)c(Nc3ccccc3C)n2c1	1%	-52*	u	0%	9%	-33%
O=C(COc1ccc([N+](=O)[O-])cc1)Nc1ccc2c(c1)nc1n2CCOC1	23µM*	6	i	u	3%	-10%
O=C(/C=C/c1ccc2ccccc2n1)N1CCN(S(=O)(=O)c2ccc(F)cc2)CC1	u	-89*	u	u	0%	x
O=[N+]([O-])c1ccc(CN2CCOCCOCCN(Cc3ccc([N+](=O)[O-])cc3)CCOCC2)cc1	9%	-142*	i	9%	-1%	u
CCOC(=O)c1c(Nc2ccccc2)sc(/C=C2\C=Nc3ccccc32)c1O	25%	10	u	-5%	15%	-32%
SMILES	MCF10A rerep	IL-1B inflam inh	ATXN viability	SW480 rereplic	PINK1 expr mod	ATXN2 expr inh
Cc1cccc(NC(=O)/C(C#N)=C/c2ccc(Sc3ccccc3)o2)c1C	18µM*	-18	i	u	7%	x
CC(C)Oc1ccc(CNC(=O)c2ccc3nc(Cc4ccccc4)oc3c2)cc1	x	x	i	x	4%	-13%
CCOC(=O)c1c(C)[nH]c(CCC(=O)Nc2c(C)cccc2CC)c1C	x	x	x	x	-1%	x
COc1ccc(OC)c(NC(=O)c2c(NCc3ccc(C)o3)sc3c2CCC(C)C3)c1 (configuration not stated)	x	x	u	x	1%	u
C=C1C(n2cnc3c(=O)[nH]c(N)nc32)C[C@H](O)[C@H]1CO (some centres not stated)	1%	x	x	-8%	x	x
C#CCN1C=C(C(=O)OCC)C(C)N(Cc2ccccc2I)S1(=O)=O (configuration not stated)	23µM*	63	i	1.3µM*	8%	u
COc1ccc(Cn2c(/C=C/c3ccccc3)nc3ccccc32)cc1	u	-78*	i	u	u	99%
O=C(c1cscn1)N1CCOc2ccc(CN3CCC(Oc4cccnc4)CC3)cc2C1	x	x	i	x	-1%	x
CN(C)c1ccc(C(CNC(=O)c2ccccc2F)N2CCc3ccccc32)cc1 (configuration not stated)	x	x	x	x	-1%	x
CCOC(=O)C1=C(N)n2c(s/c(=C\c3ccco3)c2=O)=C(C(=O)OC(C)C)C1c1ccco1 (configuration not stated)	3%	-8	i	15%	6%	-10%
COc1ccc2nc(NC(=O)C3CCN(S(=O)(=O)c4cccs4)CC3)sc2c1	-1%	-75*	i	11%	-4%[38.3 µM]	u
Cc1cc(OCC(=O)N2CCc3ccccc3C2)c(C)cc1Br	u	-55*	i	5%	3%	-3%
CC(C)CC(=O)/C(=C\c1ccc(Cl)cc1Cl)n1cncn1	4.6µM*	-104*	u	6.5µM*	-1%	x
COc1ccc(-c2noc(CCC(=O)NC3CCN(Cc4ccccc4)CC3)n2)cc1	u	-30	i	-4%	0%	-9%
CC(/C=N/NC(=O)CSc1nc2ccccc2n1C)=C\c1ccco1	21µM*	-14	i	u	8%	-10%
C=CC(C)N1C(=O)S/C(=C\c2ccc(N3CCOCC3)cc2C)C1=O (configuration not stated)	u	-77*	i	u	14%	29%
NC(=O)CSc1ncc2c(n1)-c1ccccc1N(Cc1ccccc1)S2(=O)=O	x	x	i	x	0%	2%
CS(=O)(=O)N(CCC#N)Cc1ccc(/C=C2\C(=O)Nc3ccccc32)o1	1%	-78*	i	-3%	-1%	3%
CCN(Cc1ccccc1)C(=O)c1cnn(-c2ccc(F)cc2)c1-n1cccc1	x	x	i	x	-1%	-9%
